This is one part of a sample in which hits are shown more often than they occur.
KDM5B inhibitor = Primary screen for KDM5B Histone Demethylases FDH-coupled qHTS; Lysine-specific demethylase 5B (Homo sapiens), Q9UGL1; KDM5B demethylase, FDH-coupled NADH fluorescence (FDH is formaldehyde dehydrogenase); Potency, µM (top dose mostly 57.7 µM), actives largely listed as inhibitors; 220,000 tested, 2.6% active; AID 1347165, 2019; active means well fitted inhibition curve with a large enough effect; further: 0% is about no effect; nearly all actives have a fitted effect of over 70% in size
Target sequence (Q9UGL1 whole entry, looked up): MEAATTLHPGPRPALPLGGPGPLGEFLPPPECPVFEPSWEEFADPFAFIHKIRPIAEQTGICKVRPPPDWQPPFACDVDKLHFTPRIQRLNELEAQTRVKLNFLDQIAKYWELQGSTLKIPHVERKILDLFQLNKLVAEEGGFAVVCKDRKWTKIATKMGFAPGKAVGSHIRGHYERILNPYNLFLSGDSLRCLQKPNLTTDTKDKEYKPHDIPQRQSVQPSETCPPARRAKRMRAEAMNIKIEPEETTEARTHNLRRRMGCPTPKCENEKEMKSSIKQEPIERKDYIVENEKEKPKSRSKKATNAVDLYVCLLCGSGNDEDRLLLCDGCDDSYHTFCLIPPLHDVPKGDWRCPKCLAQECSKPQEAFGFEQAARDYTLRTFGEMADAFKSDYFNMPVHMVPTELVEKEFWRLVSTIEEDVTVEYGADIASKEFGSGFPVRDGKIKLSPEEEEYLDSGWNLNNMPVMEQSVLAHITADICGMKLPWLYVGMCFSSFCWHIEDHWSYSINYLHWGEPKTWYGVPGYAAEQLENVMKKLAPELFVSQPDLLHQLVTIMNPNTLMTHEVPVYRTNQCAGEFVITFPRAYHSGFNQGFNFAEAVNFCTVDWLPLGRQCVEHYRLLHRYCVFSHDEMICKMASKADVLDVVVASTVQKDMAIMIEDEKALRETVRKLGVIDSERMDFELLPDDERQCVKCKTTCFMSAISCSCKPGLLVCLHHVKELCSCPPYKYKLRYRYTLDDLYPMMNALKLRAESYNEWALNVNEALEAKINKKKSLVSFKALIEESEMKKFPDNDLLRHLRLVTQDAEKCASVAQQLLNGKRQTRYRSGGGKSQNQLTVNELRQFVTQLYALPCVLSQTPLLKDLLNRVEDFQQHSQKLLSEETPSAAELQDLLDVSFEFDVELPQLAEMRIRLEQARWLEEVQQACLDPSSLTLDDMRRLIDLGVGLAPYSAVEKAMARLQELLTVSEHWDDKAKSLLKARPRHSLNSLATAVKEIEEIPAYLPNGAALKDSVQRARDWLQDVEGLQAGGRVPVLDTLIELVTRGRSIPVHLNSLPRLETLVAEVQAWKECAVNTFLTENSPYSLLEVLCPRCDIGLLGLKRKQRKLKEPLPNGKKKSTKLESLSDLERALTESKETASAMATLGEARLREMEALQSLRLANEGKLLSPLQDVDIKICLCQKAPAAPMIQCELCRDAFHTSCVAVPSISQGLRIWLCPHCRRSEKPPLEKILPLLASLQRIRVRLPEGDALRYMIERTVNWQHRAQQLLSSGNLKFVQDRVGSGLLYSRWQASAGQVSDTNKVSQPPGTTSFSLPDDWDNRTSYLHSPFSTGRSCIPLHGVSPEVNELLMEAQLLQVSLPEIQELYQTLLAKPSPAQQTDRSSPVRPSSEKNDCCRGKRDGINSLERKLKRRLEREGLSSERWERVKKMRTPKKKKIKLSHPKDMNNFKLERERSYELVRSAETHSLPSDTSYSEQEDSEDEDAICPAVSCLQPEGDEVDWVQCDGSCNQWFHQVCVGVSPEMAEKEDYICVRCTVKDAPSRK
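Measured: NADH fluorescence change, 30 min, RT. System: KDM5BΔAP 200 nM final, H3K4me3 peptide, α-KG, Fe(II), ascorbate, NAD⁺ plus FDH, pH 7.5 HEPES. Compounds: titrated, 10 min pre-incubation with enzyme.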
* hit, by the source's call; i = inactive. Potency means the concentration at half of the fitted maximal effect.

SMILES	KDM5B inhibitor
CCc1cc(N2CCC3(CC2)CC(c2ccccc2)C(=O)N3)nc(N(C)C)n1 (stereo not given)	i
Cc1cc(C(=O)NC2CCCC2)c2c(C3CCNCC3)noc2n1	i
O=C(NCCN1CCCC1)c1nnn2cc(-c3ccccc3)[nH]c(=O)c12	2.51µM*
CC(C)CCNC(=O)CSc1nc2cc([N+](=O)[O-])ccc2o1	i
CCc1cccc(C)c1NC(=O)COC(=O)c1cc(C)nc2ccccc12	i
CCOC(=O)c1c(S(=O)(=O)N2CCCC2)nn(CC)c1C	i
CC[N+](C)(CC#CC(O)(c1ccccc1)C1CCCC1)C(C)C (stereo not given)	i
CCOC(=O)c1c(C)nc2nc(-c3cccnc3)nn2c1C	i
COC(=O)c1ccc(OC(=O)c2cccs2)c(OC)c1	i
N#Cc1ccc(COc2ccc(-n3cnnn3)cc2)c(F)c1	i
O=C(c1ccc(Cl)cc1)N1CC2(CCN(C3CCCCC3)CC2)Cc2ccccc21	i
CN(C)c1nc2c(c(=O)[nH]1)CCN(Cc1ccc(F)cc1F)CC2	i
Cc1[nH]c(C#N)c(C)c1C=O	i
Cc1onc(-c2ccccc2Cl)c1-c1nc(-c2ccc(Br)cc2)no1	i
Cc1cn2nc(C(=O)NCc3cccc(C(F)(F)F)c3)cc2c(=O)[nH]1	i
O=C(CC1SCCNC1=O)Nc1cc(Cl)ccc1Cl (stereo not given)	i
COc1cc(C(=O)Nc2ccc(Cl)cc2)nc2ccc(Cl)cc12	i
Cn1c(=O)c2c(ncn2CC(=O)Nc2nc(-c3ccc(C4CCCCC4)cc3)cs2)n(C)c1=O	i
Cc1ccc(NC(=O)c2ccc3c(c2)CCC3)cc1C	i
CCc1nn(-c2ccccc2)c(Oc2cccc(C)c2)c1CCC(=O)N1CCOCC1	i
COc1ccc2cc(/C=C(\NC(=O)c3ccccc3)C(=O)NCCO)c(Cl)nc2c1	i
CN(Cc1ccc(-c2ccc(Cl)cc2)o1)C(=O)CNC(=O)c1ccc(F)cc1	i
CCc1nn2c(-c3ccccc3OC)ccnc2c1-c1ccccc1	i
O=C(NCc1nnc2cc(-c3nc(C4CC4)no3)ccn12)c1cccc(Cl)c1	14.1µM*
Cc1cccc(-n2nc(-c3c(C)nc4scc(CC(=O)N5CCCC5)n4c3=O)cc2C)c1	28.2µM*
SMILES	KDM5B inhibitor
Cc1oc(C(O)c2ccccc2F)nc1C(=O)Nc1ccccc1 (stereo not given)	i
CCc1ccc(C(=O)N2CCC[C@H]2c2nc(-c3ccc(OC)c(OC)c3)no2)cc1	i
CCCCN1CCN(c2nc3c(c(=O)[nH]c(=O)n3C)n2Cc2ccccc2F)CC1	i
O=C(c1cc(=O)c2cc(Cl)ccc2o1)N(Cc1ccccc1)c1ccccn1	i
COc1ccc(-c2nc(CN3CCC(F)(F)CC3)c(C)o2)c(OC)c1C	i
O=C(Nc1oc2ccccc2c(=O)c1-c1ccc(F)cc1)c1cccc([N+](=O)[O-])c1	i
CCN1CCN(CCNC(=O)CCC[C@@H]2[C@H]3CCCN4CCC[C@@H](CN2C(C)=O)[C@@H]34)CC1	i
CCn1c(SCC(=O)NCc2cccs2)nnc1-c1ccc2c(c1)OCCCO2	i
CNc1ccc(OC2CCN(C(=O)COC)CC2)nc1	28.2µM*
Cc1cn2nc(C(=O)NCCCc3ccccc3)cc2c(N2CCCC2)n1	25.1µM*
COc1ccc(-c2nc3c(c(=O)[nH]2)CCN(C(=O)Nc2cc(F)cc(F)c2)C3)cc1	17.8µM*
O=C(NCCO)c1ccc(-c2ncc3cnc(C4=CCOCC4)cn23)cc1	31.6µM*
CCn1cnnc1-c1nn(C)c2c1CN(C(=O)Cc1cccc(F)c1)CC2	i
COc1ccccc1N1CCN(C(=O)C(C)[C@@H]2CCc3c(C)cc(OCCN4CCOCC4)c(C)c3C2)CC1 (stereo not given in full)	i
O=C(NCCCc1ccccc1)c1cncc(Br)c1	i
CC(C)CCN1CCCC2(CC(c3cccc(C(F)(F)F)c3)=NO2)C1 (stereo not given)	i
CCCCc1noc(CSc2nnnn2-c2cc(C)ccc2OC)n1	i
COc1cccc(-c2noc(-c3ccc(NCCn4cccn4)nc3)n2)c1OC	25.1µM*
Cc1cccc(=O)n1CCC(=O)N1Cc2[nH]cnc2CC1C(=O)O (stereo not given)	i
O=C(NC12CC3CC(CC(C3)C1)C2)C1(c2cccc(F)c2)CCC1	i
Cc1ccc(CC2CCOC3(CCN(C(=O)c4cccs4)CC3)C2)cc1 (stereo not given)	i
O=C(NCCc1ccccn1)c1ccc(OC2CCN(CCc3ccccc3)CC2)cc1	i
Nn1c(SCc2ncc(-c3ccccc3)o2)nnc1-c1ccccc1F	i
CCc1ccc(NC(=O)Cc2nc(-c3[nH]c(C)c(C(C)=O)c3C)cs2)cc1	i
O=C(c1ccc(-c2ncc3cnc(C4=CCOCC4)cn23)cc1)N1CC[S+](=O)([O-])CC1	35.5µM*
SMILES	KDM5B inhibitor
CNc1ccc(C)cc1C(=O)N1CCN(C)C2(CCN(C)CC2)C1	20µM*
Cn1nc(-c2ccc(NC3CCCCC3)c([N+](=O)[O-])c2)c2ccccc2c1=O	i
C=CCn1cc2c3c(cccc31)[C@H](CC(C)C)N[C@H](C(=O)N1CCOCC1)C2	31.6µM*
CCCC(=O)Nc1ccccc1NC(=O)c1ccc(C(C)(C)C)cc1	i
C[S+](=O)([O-])c1cccc(-c2nccc3c(=O)cc(N4CCOCC4)oc23)c1	28.2µM*
COc1ccc(C(=O)NC2CCN(c3cc(-c4ccccc4)[nH]n3)CC2)cc1	i
O=C(NCc1ccc(C(F)(F)F)cc1)c1n[nH]c2c1CCCC2	i
c1csc(-c2nc(NC3CCCC3)c3ccccc3n2)c1	i
CC(C)c1ccc(NC(=O)O[C@@H]2CO[C@H]3[C@@H]2OC[C@@H]3NS(=O)(=O)c2cccs2)cc1	i
CCCNC(=O)c1cc2c(=O)[nH]c(-c3ccccc3)cn2n1	25.1µM*
Cc1ccccc1CCNC(=O)c1ccc2c(c1)nc1n2CCOC1	i
COc1ccc2cc(C3CN(C(=O)CNC(=O)C(C)C)CCO3)ccc2c1 (stereo not given)	i
CN(C)C[C@@H]1CN(S(C)(=O)=O)C[C@H]1NC(=O)c1ccncc1	i
CC(C)c1ccccc1NC1=NS(=O)(=O)c2ccccc21	i
CN(C(=O)c1cnc2n[nH]c(-c3ccccc3)c2n1)c1ccccc1	i
CC(C)NC(=O)C1CCc2nnc(-c3ccc(Cl)cc3Cl)n21 (stereo not given)	i
CN1CCC(Nc2nccc(C3(c4ccccc4Cl)CCNCC3)n2)CC1	i
CC(Cc1ccco1)NC(=O)C1CCCO1 (stereo not given)	i
CCC(C)n1nnc2cc(S(=O)(=O)N3CCC(C(=O)Nc4ccccc4OC)CC3)ccc21 (stereo not given)	i
